Most compounds without a hit are left out; they make up all but 21% or so of the library.
DT40 TDP1 CPT = qHTS for Inhibitors of human tyrosyl-DNA phosphodiesterase 1 (TDP1): qHTS in cells in presence of CPT; chicken DT40 Tdp1-/-;hTDP1 cells + 20 nM CPT, ATP luminescence, 48 h; Potency, µM (top dose mostly 46.2 µM), for the others: at the top dose activity change, negative = growth inhibition, usual class: inhibitors; 420,000 compounds, 12% hits; further: potency means the concentration at half of the fitted maximal effect; nearly all actives have a fitted effect of over 55% in size
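Cell growth measured by CellTiter-Glo luminescence after a minimum 48 h, 37 C compound exposure with 20 nM CPT in Tdp1-knockout DT40 cells stably expressing hTDP1, seeded 400/well; qHTS titration format.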
VP16 counter = VP16 counterscreen qHTS for inhibitors of ROR gamma transcriptional activity | Potency, µM (titrated, usually from 53.6 µM), for the others: at the top dose activity, negative = inhibition, actives largely listed as inhibitors | 310,000 compounds, 3.5% hits | Drosophila S2 Gal4-VP16 UAS-luciferase, luminescence, 20 h;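 further: Gal4-VP16 expression switched on by copper sulfate through the metallothionein promoter; potency means the concentration at half of the fitted maximal effect; nearly all actives have a fitted effect of over 50% in size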
ELG1 DNA repair = qHTS screen for small molecules that inhibit ELG1-dependent DNA repair in human embryonic kidney (HEK293T) cells expressing luciferase-tagged ELG1; AID 504467, 2011; 330,000 compounds, 2.3% hits; Potency, µM (titrated, usually from 46.1 µM), inactives show top-dose activity change, negative = inhibition, most hits filed as inhibitors; HEK293T ELG1-luciferase reporter, luminescence, 16 h; DNA damage induced by 5-fluorouridine; further: potency means the concentration at half of the fitted maximal effect; nearly all actives have a fitted effect of over 55% in size
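Cells (2,000 per well) received 5-fluorouridine plus test compound or DMSO and were incubated 16 hr at 37 °C, 5% CO2. Luciferase activity was read by luminescence 30 min after ONE-Glo addition; signal suppression marked inhibition of damage-induced ELG1 function.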
IL1B secr inh = qHTS for Inhibitors of Inflammasome Signaling: IL-1-beta AlphaLISA Primary Screen; THP-1 LPS/ATP IL-1B secretion, AlphaLISA, 16 h; stronger effect = lower value; activity change, % at 57.5 µM; 360,000 compounds, 4.7% hits; in the data active means activity change below about -50%; inconclusive means mostly about -30% to -49%
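Secreted IL-1B measured by AlphaLISA bead assay after 16 h compound exposure of THP-1 cells; compounds (final up to 57.5 uM) added 1 h before LPS (250 ng/mL) and ATP (1.25 mM) stimulation; lower signal means less secretion.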
RORgamma inh = qHTS for inhibitors of ROR gamma transcriptional activity | Nuclear receptor ROR-gamma (Mus musculus), P51450 | Drosophila S2 Gal4-RORgamma UAS-luciferase reporter, 20 h | Potency, µM (doses to about 53.6 µM), inactives show at the highest dose activity change, negative = inhibition, hits mostly inhibitors | 310,000 compounds, 5.4% hits; further: potency means the concentration at half of the fitted maximal effect; nearly all actives have a fitted effect of over 60% in size
Target sequence (P51450 whole entry, looked up, the tested form may be a part): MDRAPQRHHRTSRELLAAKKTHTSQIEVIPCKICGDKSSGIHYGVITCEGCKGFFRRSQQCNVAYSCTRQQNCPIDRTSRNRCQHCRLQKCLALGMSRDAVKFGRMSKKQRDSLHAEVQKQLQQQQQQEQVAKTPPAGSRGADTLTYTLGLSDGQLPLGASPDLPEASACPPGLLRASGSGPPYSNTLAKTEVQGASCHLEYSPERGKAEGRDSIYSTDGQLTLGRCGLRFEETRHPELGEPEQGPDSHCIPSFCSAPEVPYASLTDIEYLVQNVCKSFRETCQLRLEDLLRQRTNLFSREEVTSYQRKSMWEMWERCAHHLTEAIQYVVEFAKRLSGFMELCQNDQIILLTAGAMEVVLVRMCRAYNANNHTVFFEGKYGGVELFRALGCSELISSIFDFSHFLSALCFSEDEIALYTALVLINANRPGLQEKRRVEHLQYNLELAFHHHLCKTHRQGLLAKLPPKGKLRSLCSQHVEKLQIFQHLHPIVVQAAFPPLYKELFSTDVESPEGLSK
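A Gal4/UAS one-hybrid system in insect cells: metallothionein-promoter Gal4–ROR gamma fusion plus Photinus luciferase reporter. Copper sulfate 700 uM final, 20 hr ambient incubation, luminescent detection after 10 min with reagent.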
TDP1 cell noCPT = qHTS for Inhibitors of human tyrosyl-DNA phosphodiesterase 1 (TDP1): qHTS in cells in absence of CPT; DT40 Tdp1-/- hTDP1 cells, no CPT, ATP luminescence, 48 h; Potency, µM (top dose mostly 46.2 µM), inactives show at the top dose activity change, negative = growth inhibition, usual class: inhibitors; 420,000 compounds, 15% hits; AID 686978, 2013; further: potency means the concentration at half of the fitted maximal effect; nearly all actives have a fitted effect of over 55% in size
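Chicken DT40 Tdp1-/- cells complemented with human TDP1, screened without camptothecin (DMSO vehicle only), 400 cells/well. Compounds pin-transferred, cells incubated at 37 °C for at least 48 hr. Growth read as ATP-dependent luminescence (CellTiter-Glo, 30 min at RT).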
The depositor's hits bear a star; ? = inconclusive; . = no result given. Unless noted, the call rests on the fitted dose curve; in most records, active means well fitted curve in the direction sought with a large enough effect; inconclusive means small, poorly fitted or top-dose-only effect, or another doubt; inactive means no such curve, though single readings can be large; an effect the other way counts as inactive or inconclusive. On the % scale 0 is the no-effect control and ±100 the full control effect.

SMILES	DT40 TDP1 CPT	VP16 counter	ELG1 DNA repair	IL1B secr inh	RORgamma inh	TDP1 cell noCPT
CCOc1ccc(CN2CCc3nc(N4CCN(c5ncccn5)CC4)ncc3C2)cc1OC	21µM*	.	.	.	.	?
O=S1(=O)CC(O)C(NCCO)C1 (stereo not drawn)	9%	2%	16%	4	-4%	1%
O=S(=O)(c1ccc(Br)s1)N1CCN(CCOc2ccccc2)CC1	21µM*	.	?	?	.	?
COc1ccc(-c2nn(-c3ccccc3)cc2CNC(=O)c2cccc([N+](=O)[O-])c2)cc1	9%	8.9µM*	?	?	?	-24%
Cc1ccc(S(=O)(=O)C(CNC(=O)COc2ccc(Cl)cc2)c2ccco2)cc1 (stereo not drawn)	23µM*	.	.	.	.	?
N#CC(c1ccc(Cl)cc1)c1nc2ccccc2nc1C(F)(F)F (stereo not drawn)	-2%	10µM*	4%	21	?	-17%
CCC[C@H](N[C@@H](C)C(=O)N1[C@@H]2CCCC[C@H]2C[C@H]1C(=O)O)C(=O)OCC	.	-11%	.	.	-2%	.
CC(C)C(=O)Nc1cccc(-c2cnc3ccccc3n2)c1	-18%	-21%	-1%	22	-18%	-24%
N#C/C(=N\Nc1cccc(F)c1)C(=N)N1CCCCCC1	-25%	-1%	?	-14	?	-29%
COc1ccc(NC(=O)c2oc3cc(C)c(C)cc3c2C)c(OC)c1	-18%	-4%	13%	-11	-7%	?
CC(Nc1nc(Nc2ccc(F)cc2)nc(SCC(N)=O)n1)c1ccccc1 (stereo not drawn)	13%	1%	7%	-60*	25%	-27%
CC1c2cc3c(cc2CCN1CC(=O)Nc1ccccc1)OCCCO3 (stereo not drawn)	15µM*	-4%	?	6	-30%	23µM*
Cc1ccc(NC(=O)c2sc3nc(-c4ccc(F)cc4)ccc3c2N)cc1F	12µM*	.	.	.	.	21µM*
CCN(CC(=O)NCC(=O)Nc1ccc(Br)cc1C)Cc1ccccc1	-19%	.	-6%	-63*	.	?
CC1(c2nc3ccccc3[nH]2)c2ccccc2C(=O)N1C1CC1 (stereo not drawn)	2%	.	.	16	.	-17%
COc1cc2c(ccc3cc(OC)c(OC)c(O)c32)cc1O	7.3µM*	1%	?	-6	-6%	9.2µM*
COc1ccc(N2CCN(CC(O)COc3ccc4c(c3)CCC4)CC2)cc1 (stereo not drawn)	18µM*	-1%	-6%	?	-2%	23µM*
CC(NC(=O)C1CCN(C(=O)c2ccc(F)cc2)CC1)c1ccc(S(N)(=O)=O)cc1 (stereo not drawn)	13%	.	9%	22	.	-2%
COc1ccc(-c2nsc(NC(=O)c3cccc(OC)c3)n2)cc1	?	.	.	.	.	21µM*
CC1(C)Cc2ccccc2-c2nnc(-c3ccco3)n21	-16%	20%	-2%	-7	8%	-13%
CCCCn1c(N)c(N(CC)C(=O)c2cccs2)c(=O)[nH]c1=O	8%	.	1%	3	.	9%
COc1ccc(/C=N/NC(=O)c2nc(-c3ccccc3)cc(-c3ccccc3)n2)cc1	?	-4%	6.5µM*	-80*	29%	26µM*

Screens: PubChem BioAssay, National Center for Advancing Translational Sciences (NCATS)
